# DT40 TDP1 no CPT: qHTS for Inhibitors of human tyrosyl-DNA phosphodiesterase 1 (TDP1): qHTS in cells in absence of CPT; DT40 Tdp1-/- hTDP1 cells, no CPT, ATP luminescence, 48 h; Potency, µM (titrated, usually from 46.2 µM), without a hit: at the top dose activity change, negative = growth inhibition, hits mostly inhibitors; 420,000 tested, 15% active; also: potency is read from the fitted curve at half-maximal effect; % is scaled to controls: 0 for no effect and ±100 for the full control effect; nearly all actives have a fitted effect of over 55% in size
#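 Growth kinetics read by CellTiter-Glo luminescence after ≥48 hr at 37 °C. Cells: DT40 Tdp1-/- stably carrying human TDP1, 400 per well, compound exposure in the absence of CPT (DMSO vehicle).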
# TGFb SMAD3 inh: qHTS for Inhibitors of TGF-b. 410,000 tested, 1.2% active. Potency, µM (highest dose often 46.1 µM), for the others: at the top dose activity, negative = inhibition, most hits filed as inhibitors. HepG2 CAGA-GFP TGF-b/SMAD3 reporter, GFP fluorescence, 18 h; TGF-beta stimulated, 500 pg/mL final; also: potency is read from the fitted curve at half-maximal effect; % is scaled to controls: 0 for no effect and ±100 for the full control effect; nearly all actives have a fitted effect of over 65% in size
#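 Using HEPG2 CAGA-GFP reporter cells at 1000 cells/well, we pinned test compounds, stimulated with recombinant TGF-beta (500 pg/mL final) and measured total well GFP after 18 h.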
# IL1B secr inh: qHTS for Inhibitors of Inflammasome Signaling: IL-1-beta AlphaLISA Primary Screen | 360,000 tested, 4.7% active | THP-1 LPS/ATP IL-1B secretion, AlphaLISA, 16 h; active compounds read low | activity change, % at 57.5 µM; in the data active = activity change below about -50%; inconclusive = mostly about -30% to -49%; also: % is scaled to controls: 0 for no effect and ±100 for the full control effect
#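 THP-1 cells pretreated 1 hr with compounds (up to 57.5 uM final), then stimulated with LPS (250 ng/mL final) plus ATP (1.25 mM final); secreted IL-1B measured by AlphaLISA after 16 hr, decreased signal indicating inhibition.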
# TDP1 block: qHTS Assay for Inhibitors of Tyrosyl-DNA Phosphodiesterase (TDP1); Tyrosyl-DNA phosphodiesterase 1 (Homo sapiens), Q9NUW8; recombinant TDP1, AlphaScreen DNA substrate cleavage; Potency, µM (titrated, usually from 130 µM), without a hit: top-dose activity change, negative = inhibition, most hits filed as inhibitors; 350,000 tested, 0.28% active; also: potency is read from the fitted curve at half-maximal effect; % is scaled to controls: 0 for no effect and ±100 for the full control effect; nearly all actives have a fitted effect of over 40% in size
# Target sequence (Q9NUW8 whole entry, looked up): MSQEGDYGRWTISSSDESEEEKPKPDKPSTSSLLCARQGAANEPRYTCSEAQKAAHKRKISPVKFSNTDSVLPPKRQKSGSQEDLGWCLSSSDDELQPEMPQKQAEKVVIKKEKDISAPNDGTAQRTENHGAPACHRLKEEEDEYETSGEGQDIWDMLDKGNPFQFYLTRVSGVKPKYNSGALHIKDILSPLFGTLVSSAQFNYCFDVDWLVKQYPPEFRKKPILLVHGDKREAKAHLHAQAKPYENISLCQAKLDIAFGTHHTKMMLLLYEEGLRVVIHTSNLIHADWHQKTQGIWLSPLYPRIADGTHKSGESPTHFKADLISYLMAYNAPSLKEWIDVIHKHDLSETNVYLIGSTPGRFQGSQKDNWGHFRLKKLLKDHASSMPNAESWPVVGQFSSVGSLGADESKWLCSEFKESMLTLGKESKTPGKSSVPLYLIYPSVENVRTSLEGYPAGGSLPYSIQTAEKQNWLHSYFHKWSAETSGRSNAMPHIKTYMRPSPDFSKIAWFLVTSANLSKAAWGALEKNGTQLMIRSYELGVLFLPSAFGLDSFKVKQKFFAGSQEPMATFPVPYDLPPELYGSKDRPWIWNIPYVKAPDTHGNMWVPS
#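 Here, a 5' biotin and 3' phosphotyrosine-FITC DNA oligonucleotide reports Tdp1 activity: intact substrate bridges AlphaScreen beads, while cleavage leaves a 3' phosphate and drops signal. All incubations at room temperature.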
# HepG2 viability: qHTS for Inhibitors of TGF-b: Cytotox Counterscreen | HepG2 CAGA-GFP viability, ATP luminescence, 18 h | Potency, µM (highest dose often 46.1 µM), for inactives: at the highest dose activity change, negative = cytotoxicity, actives largely listed as cytotoxic | 410,000 tested, 0.76% active; also: potency is read from the fitted curve at half-maximal effect
#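 CellTiter-Glo luminescence gave cytotoxicity after 18 hours at 37 degrees C. The cells were HepG2 CAGA-GFP in 1% FBS DMEM, stimulated with 500 pg/mL TGF-beta after compound addition. %Activity was normalised to no-cell wells (complete cell-killing) and DMSO (no toxicity), and curves were fitted and classified.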
# DT40 TDP1 CPT: qHTS for Inhibitors of human tyrosyl-DNA phosphodiesterase 1 (TDP1): qHTS in cells in presence of CPT; 420,000 tested, 12% active; AID 686979, 2013; chicken DT40 Tdp1-/-;hTDP1 cells + 20 nM CPT, ATP luminescence, 48 h; Potency, µM (highest dose often 46.2 µM), inactives show top-dose activity change, negative = growth inhibition, hits mostly inhibitors; also: potency is read from the fitted curve at half-maximal effect; % is scaled to controls: 0 for no effect and ±100 for the full control effect; nearly all actives have a fitted effect of over 55% in size
#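 Chicken DT40 Tdp1-/- cells stably complemented with human TDP1 were seeded at 400 cells/well in medium containing 20 nM camptothecin, exposed to pin-transferred compounds, and grown at 37 °C for at least 48 hr. Viability was read as ATP luminescence.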
# * = called active by the depositor; ? = inconclusive; . = not tested or not shown; [ ] = dose if it differs, or a comment. The list is not random: actives were taken first. Their share in the collection is about 19%. Unless noted, calls follow the shape of the dose curve; as a rule, active = well fitted curve in the direction sought with a large enough effect; inconclusive = small, poorly fitted or top-dose-only effect, or another doubt; inactive = no such curve, though single readings can be large; an effect the other way counts as inactive or inconclusive.
SMILES,DT40 TDP1 no CPT,TGFb SMAD3 inh,IL1B secr inh,TDP1 block,HepG2 viability,DT40 TDP1 CPT
CCCSc1ncc(Cl)c(C(=O)N(Cc2cccc(Cl)c2)C2CCS(=O)(=O)C2)n1 (stereo not given),16µM*,.,.,5%,-3%,23µM*
O=C(NCC(c1cccs1)N1CCOCC1)C1CCN(S(=O)(=O)c2cccc(C(F)(F)F)c2)CC1 (stereo not given),?,-2%,6,.,14%,?
CSCCC(NS(=O)(=O)c1ccc(C)cc1)C(=O)NC1CCCCCC1 (stereo not given),21µM*,2%,0,1%,-4%,?
C=CCNCCCOc1ccc(Cl)cc1Br,?,0%,?,-4%,0%,?
N#CC(C#N)=C(Nc1ccc(F)cc1)SCc1cccc(F)c1,2.6µM*,?,?,3%,-42%,2.6µM*
Cc1cccc(OCC(=O)Nc2cccc(C(=O)OCc3cc(=O)n4c(C)csc4n3)c2)c1,?,-29%,.,4%,-18%,?
Cc1cccc(N(CC(=O)NCC2CCCO2)C(=O)CCC(=O)Nc2nccs2)c1 (stereo not given),-5%,11%,18,.,-4%,9%
CCOC(=O)CSc1nc2cc3c(cc2c(=O)n1CCCC(=O)NCc1ccc2c(c1)OCO2)OCO3,?,0%,.,2%,-7%,?
Cc1c(C)c2c(c(C)c1OC(=O)CCC(=O)O)CC[C@@](C)(CCC[C@H](C)CCC[C@H](C)CCCC(C)C)O2,?,.,.,.,.,1%
Cc1c(C(=O)Nc2ccc(S(=O)(=O)N(C)C3CCN(C)CC3)cc2)oc2c(Cl)cccc12,?,?,-96*,.,-111%,?
Cn1c(-c2ccc(-c3ccccc3)cc2)c[nH]c1=S,?,-1%,-26,14%,8%,8.2µM*
COc1ccccc1C1CC(=O)Nc2cc3c(cc21)OCCO3 (stereo not given),5.2µM*,?,42,16%,-12%,5.2µM*
COc1ccccc1-c1cncnc1NCc1cccc(C)c1,21µM*,.,.,.,.,?
COc1ccccc1OCCn1cc(/C=N/NC(N)=S)c2ccccc21,29µM*,-1%,-2,10%,-10%,?
O=C1[C@@H]2Cc3c([nH]c4ccccc34)C(c3cccc(Br)c3)N2C(=O)CN1C1CCN(Cc2ccccc2)CC1 (stereo not given in full),21µM*,16µM*,-64*,.,-44%,?
CC(=O)N1CCCc2cc(S(=O)(=O)N(C)CC(=O)Nc3ccc(C)cc3C)ccc21,?,-20%,.,7%,-3%,?
CC(C)(C)OC(=O)N[C@@H](CCCCNC(=O)OCc1ccccc1)c1nnc([C@H](CCCCNC(=O)OCc2ccccc2)NC(=O)OC(C)(C)C)o1,?,-1%,-14,2%,4%,?
COc1ccc(-c2cn(-c3ccc(SC(F)F)cc3)c3[n+]2CCC3)cc1OC,18µM*,?,2,5%,-1%,?
O=C(C[n+]1ccccc1)N1c2ccccc2Sc2ccccc21,?,21%,-18,2%,-1%,?
Cc1c(Cn2cnc3c(cnn3C(C)(C)C)c2=O)cccc1C(F)(F)F,.,-27%,.,.,-7%,.
Cc1cccc(N2C(=O)N(CC(=O)C(C)(C)C)c3ccccc3S2(=O)=O)c1C,13µM*,-15%,.,5%,-27%,15µM*
Cc1nn(-c2ccc(N3CCCCC3)nn2)c(C)c1CCC(=O)NCc1ccc(OC(C)C)cc1,16µM*,-7%,.,1%,-24%,16µM*
O=C(Nc1ccc(Cl)cc1)Nc1cc([N+](=O)[O-])ccc1F,-26%,-11%,13,4%,-4%,-3%
CCOc1ccc(N2CC(c3nc4ccccc4n3CCOc3ccc(CC)cc3)CC2=O)cc1 (stereo not given),?,?,.,-1%,-6%,?
CCn1cc(SCC(=O)N2CCc3ccccc32)c2ccccc21,21µM*,-23%,-2,0%,-34%,?
SMILES,DT40 TDP1 no CPT,TGFb SMAD3 inh,IL1B secr inh,TDP1 block,HepG2 viability,DT40 TDP1 CPT
Nc1ccc2nc(-c3cccs3)[nH]c2c1,?,-13%,4,-3%,-43%,21µM*
COc1ccc(-c2ccc(CN3C(C(C)C)C(=O)N(Cc4cn(CCC5OCCO5)nn4)CCS3(=O)=O)cc2)cc1 (stereo not given),8.2µM*,-25%,13,.,-11%,9.2µM*
C#CCN(C[C@H]1[C@H](OC(=O)NC2CC2)[C@H](OC(=O)NC2CC2)C[C@H]2C(=O)N(c3ccccc3)C(=O)[C@@H]12)S(=O)(=O)c1ccc(C)cc1,-12%,4%,11,.,6%,-14%
COc1ccc(C2=NN(C(=O)c3ccc(Cl)c([N+](=O)[O-])c3)C(c3ccccc3)C2)cc1 (stereo not given),?,-19%,-14,8%,-8%,?
CCOc1ccc(NC(=O)Cn2c(=O)n(Cc3nc(-c4ccccc4)no3)c(=O)c3ccccc32)cc1,?,?,.,6%,16%,-19%
OC(COCc1ccco1)CN1CCN(C(c2ccccc2)c2ccccc2)CC1 (stereo not given),?,6%,-14,2%,-16%,?
Cc1csc2nc(O)c(C(=O)NC3CCCCC3)c(=O)n12,?,?,14,4%,8%,?
COc1ccc(OC)c(CC(=O)Nc2ccc3c(c2)CCC3)c1,-26%,-11%,0,4%[0.0935 µM],-3%,-4%
COc1ccc(C(=O)C2CCCN(Cc3cccn3-c3ccccn3)C2)cc1F (stereo not given),15µM*,2%,-52*,3%,-36%,16µM*
O=C(c1ccc(Cl)c(S(=O)(=O)N2CCOCC2)c1)N1CCOCC1,-11%,0%,21,9%[0.0935 µM],-8%,0%
COc1ccc(OC)c(N/C(N)=N/c2nc(C)cc(C)n2)c1,18µM*,-29%,-77*,.,-18%,?
CCCS/C(N)=N/N=C/c1ccccc1O,18µM*,-30%,?,6%,-22%,?
COc1cc(C(C)=O)ccc1OCC(=O)Nc1ccccc1N1CCCCC1,8.2µM*,-28%,?,.,-16%,9.2µM*
Cn1cccc1/C=N/N1CCN(Cc2ccccc2)CC1,-28%,38%,-16,11%,64%,-1%
CC1=C(C(=O)N(C(C)C)C(C)C)CC(CC(=O)NCC2CCCCC2)C(=O)N1Cc1ccc(C(C)(C)C)cc1 (stereo not given),19µM*,.,.,.,.,19µM*
Fc1ccc(/C=C\c2nccc3c2[nH]c2ccccc23)cc1,?,?,-78*,.,-50%,?
